Potency and outcome data for eleven molecules are collected here from PubChem BioAssay (Tox21).

Results filed as inconclusive are left out. Activity calls are given as the source filed them. Unless noted, calls follow the shape of the dose curve; as a rule, active = well fitted curve in the direction sought with a large enough effect in the repeat runs; inconclusive = weak or mixed curves; inactive = no such curve, though single readings can be large; an effect the other way counts as inactive or inconclusive.

The nature of test [1]: qHTS assay to identify small molecule agonists of the endoplasmic reticulum stress response signaling pathway (AID 1159516; active = well fitted activation curve with a large enough effect in the signal ratio in the repeat runs, not every such curve was filed as active; the % refers to the signal ratio). The gist of the method: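 An ESRE-bla HeLa cell assay: compounds were pin-transferred from DMSO onto overnight-plated cells and left 5 hr at 37 C. Substrate was then loaded for 2 hr at room temperature before reading fluorescence at 460 nm and 530 nm.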

The target of test [2] is Nuclear receptor ROR-gamma (Homo sapiens) (UniProt P51449). Nature of the test: qHTS assay to identify small molecule antagonists of the retinoid-related orphan receptor gamma (ROR-gamma) signaling pathway (AID 1159521; also: nearly all actives have a fitted effect of over 50% in size; also: potency is read from the fitted curve at half-maximal effect). The gist of the method: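 Inducible-expression reporter assay: doxycycline (1 uM final) switched on RORγ in CHO cells bearing a ROR response element-luciferase construct, with test compounds present from 2 h beforehand. Decreased luminescence after 16 h defined antagonist activity.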

Test [3] in a line: qHTS assay to identify small molecule agonists of the RXR signaling pathway - cell viability counter screen (AID 1159529). Also: nearly all actives have a fitted effect of over 50% in size. Also: potency is read from the fitted curve at half-maximal effect. A digest of the protocol: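 Counter screen: CellTiter-Glo luminescence. Cells: RXR-alpha-UAS-bla HEK 293T. Medium: 2% charcoal-stripped FBS. Treatment: 16 h, 37 C. Reagent incubation: 30 min, RT.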
Test [4] in a line: qHTS assay to identify small molecule antagonists of the retinoic acid receptor (RAR) signaling pathway (AID 1159552; also: nearly all actives have a fitted effect of over 50% in size; also: potency is read from the fitted curve at half-maximal effect). A digest of the protocol:
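Antagonism of retinol-induced RARE reporter activity was measured in C3RL4 cells. Exposure to compounds and 1 uM final retinol lasted 6 hr at 37 C, with luminescence as endpoint.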

Test [5] in a line: qHTS assay to identify small molecule antagonists of the estrogen related receptor (ERR) signaling pathway from Tox21 library - cell viability counter screen (AID 1224834). Also: nearly all actives have a fitted effect of over 30% in size. Also: potency is read from the fitted curve at half-maximal effect. A digest of the protocol:
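After 17.5 h of compound exposure at 37 C, ERR cells are incubated with CellTiter-Fluor for 30 min and fluorescence intensity serves as the viability measure.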

Test [6] can be described thus: qHTS assay to identify small molecule antagonists of the retinoid acid receptor (RAR) signaling pathway - cell viability counter screen (AID 1159551). Also: nearly all actives have a fitted effect of over 35% in size. The gist of the method: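 Retinol-stimulated (1 uM final) C3RL4 cells, compound 6 h, 37 C; readout CellTiter-Glo luminescence (ATP) after 30 min RT incubation.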
Test [7] in a line: qHTS assay to identify small molecule antagonists of the estrogen related receptor (ERR) signaling pathway - cell viability counter screen (AID 1224818). Also: series mostly up to about 46 µM. The gist of the method:
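After a 6 h pre-incubation, ERR cells were dosed by pin tool with compounds, positive/negative controls or DMSO alone. Following 17.5 h at 37 C and 30 min with CellTiter-Fluor, fluorescence was recorded.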

Test [8] is described as follows: qHTS assay to identify small molecule agonists of the estrogen related receptor (ERR) signaling pathway (AID 1224820). A digest of the protocol: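 Quantitative HTS of the LOPAC library used NTP ERR reporter cells treated 18 h at 37 C. Signal is luminescence after One-Glo addition and a 30 min room-temperature incubation.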
For test [9], the system named is estrogen-related receptor alpha (ERRalpha) with PGC-1alpha coactivator, human. Nature of the test: qHTS assay to identify small molecule antagonists of the estrogen related receptor signaling pathway with the pleiotropic PPARgamma coactivator (PGC) (AID 1224821; calls by dose curve;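 also: series mostly up to about 46 µM; lower luminescence signal means antagonism of PGC/ERR signalling; nearly all actives have a fitted effect of over 50% in size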). A digest of the protocol:
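Quantitative HTS for antagonism: PGC/ERR cells received compounds after 6 h attachment and were incubated 18 h at 37 C, with luminescence (One-Glo) as the endpoint.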

Test [10] in a line: qHTS assay to identify small molecule agonists of the estrogen related receptor signaling pathway with the pleiotropic PPARgamma coactivator (PGC) (AID 1224823). The gist of the method: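 Cell-based luciferase assay in the NTP-supplied PGC/ERR line, 2,000 cells/well; 18 h compound exposure at 37 C, luminescence after One-Glo.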
A short description of test [11]: qHTS assay to identify small molecule agonists of the vitamin D receptor (VDR) signaling pathway - cell viability counter screen (AID 743224). Also: nearly all actives have a fitted effect of over 50% in size. Also: potency is read from the fitted curve at half-maximal effect. A digest of the protocol: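 Plated VDR-bla cells (4 h, 37C) received compound, incubated 16 h, then LiveBLAzer substrate 2 h RT; CellTiter-Glo added afterwards, luminescence read at 30 min.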
Test [12] can be described thus: qHTS assay to identify small molecule agonists of the endoplasmic reticulum stress response signaling pathway - cell viability counter screen (AID 1159517; calls by dose curve). The gist of the method: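 Counter-screen wells were identical to the reporter wells. Cells were plated at 1,500 per well and dosed for 5 hr, then read for luminescence 30 min after CellTiter-Glo addition.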
The nature of test [13]: qHTS assay to identify small molecule antagonists of the retinoid-related orphan receptor gamma (ROR-gamma) signaling pathway - cell viability counter screen (AID 1159520). Also: nearly all actives have a fitted effect of over 50% in size. Also: potency is read from the fitted curve at half-maximal effect. The gist of the method: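 Tet-on ROR gamma CHO cells were given compounds for 2 hr, then doxycycline hyclate at 1 uM final, and incubated 16 hr at 37 C. Viability was measured as ATP content by CellTiter-Glo luminescence.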

Test [14] can be described thus: qHTS assay to identify small molecule agonists of the AP-1 signaling pathway - cell viability counter screen (AID 1159525; calls by dose curve; also: nearly all actives have a fitted effect of over 55% in size). The gist of the method:
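AP-1-bla ME-180 cells in Opti-MEM with 0.5% dialyzed FBS, compound exposure 5 h at 37 C in 15-point titration. Viability read in the same wells as ATP content by CellTiter-Glo luminescence, normalised to tetra-n-octylammonium bromide and DMSO controls.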

Test [15] can be described thus: qHTS assay to identify small molecule agonists of the AP-1 signaling pathway (AID 1159526; calls by dose curve).
The target in test [16] is Retinoic acid receptor RXR-alpha (Homo sapiens) (UniProt P19793). Nature of the test: qHTS assay to identify small molecule agonists of the RXR signaling pathway (AID 1159527; calls by dose curve; also: nearly all actives have a fitted effect of over 35% in size). A digest of the protocol:
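Compounds in DMSO were added to RXR-alpha-UAS-bla HEK 293T cells kept in 2% charcoal-stripped serum, and incubated 16 hr at 37 C with 5% CO2. Reporter signal came from a 2 hr B/G FRET substrate step.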

A short description of test [17]: qHTS assay to identify small molecule agonists of the retinoic acid receptor (RAR) signaling pathway (AID 1159553). A digest of the protocol:
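Reporter readout comes from luciferase under RARE control in C3RL4 cells; compound exposure lasts 6 hr at 37 C in 5% CO2, and luminescence is recorded following a 30 min room-temperature incubation with reagent.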

Test [18] can be described thus: qHTS assay to identify small molecule antagonists of the vitamin D receptor (VDR) signaling pathway - cell viability counter screen (AID 743225). Also: nearly all actives have a fitted effect of over 50% in size. Also: potency is read from the fitted curve at half-maximal effect. A digest of the protocol:
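Same-well multiplex: following 16 h treatment of HEK 293T cells carrying a UAS-driven beta-lactamase reporter with compound and agonist (3 nM final), and a 2 h FRET substrate step, CellTiter-Glo was added and luminescence read after 30 min.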

Retinoic acid receptor RXR-alpha (Homo sapiens), sequence (P19793 whole entry, looked up): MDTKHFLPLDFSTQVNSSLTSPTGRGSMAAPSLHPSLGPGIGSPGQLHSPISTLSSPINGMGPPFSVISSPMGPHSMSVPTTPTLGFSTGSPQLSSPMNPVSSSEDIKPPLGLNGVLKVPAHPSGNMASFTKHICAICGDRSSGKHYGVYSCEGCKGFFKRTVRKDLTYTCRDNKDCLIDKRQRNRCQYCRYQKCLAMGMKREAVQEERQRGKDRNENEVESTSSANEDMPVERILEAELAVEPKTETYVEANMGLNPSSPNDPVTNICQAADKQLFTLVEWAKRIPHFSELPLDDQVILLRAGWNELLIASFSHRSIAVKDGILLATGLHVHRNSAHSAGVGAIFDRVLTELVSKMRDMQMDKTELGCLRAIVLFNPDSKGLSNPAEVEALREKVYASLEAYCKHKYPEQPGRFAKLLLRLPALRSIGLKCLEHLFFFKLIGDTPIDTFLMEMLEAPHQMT

Regarding `CCN(CC)CCOc1ccc(C(O)(Cc2ccc(Cl)cc2)c2ccc(C)cc2)cc1` (centres undefined), in test [1], the Potency entry is “inactive”. Moreover, the Potency in test [2] is 29.8 µM (active); in [3], 21.3 µM (active); in test [4], 26.6 µM (active); in test [5], 33.5 µM (active).
`CN1CCN(C2Cc3ccccc3Sc3ccc(Cl)cc32)CC1` (centres undefined): the Potency result in [1], in test [6] and in test [7] was “inactive” in each case. In addition, the Potency in [2] is 26.6 µM (active); in test [3], 23.9 µM (active); in test [4], 29.8 µM (active). The result in [8], in [9] and in test [10] was inactive.
With `NCCCCCCNCCCCCCN`, the Potency result in test [11], in [12], in test [13], in test [2], in test [14] and in test [15] was “inactive” throughout. The Potency entry in test [16], in test [3], in test [6], in test [4], in [17] and in test [5] was “inactive” each time.
`COC(=O)CC#N`: the Potency entry in test [11], in [18], in [1], in test [13], in test [14] and in test [15] was “inactive” throughout. Further, the Potency result in [16], in test [3], in [6], in test [4], in test [17] and in test [5] was “inactive” in each case.
On to `C[C@]12CC[C@H]3C(=CCc4cc(O)ccc43)[C@@H]1CCC2=O`, for which the Potency result in test [11], in test [1], in [13], in [2], in [15] and in test [6] was “inactive” throughout. In addition, the Potency entry in test [4] is “inactive”. In addition, the Potency in test [3] was 21.9 µM (active); in test [5], 54.5 µM (active).
For `CCc1ccc(O)c(C(C)(C)C)c1`, the Potency in test [18] is 38.9 µM (active). The Potency result in test [1], in test [13], in test [2] and in test [16] was “inactive” in each case.
In the case of `CC(COC(=O)c1ccccc1)OC(=O)c1ccccc1` (centres undefined), the Potency entry in test [11], in test [18], in test [12], in test [13], in test [2] and in test [14] was “inactive” throughout. In addition, the Potency entry in test [15], in test [16], in test [3], in test [6], in test [4] and in test [17] was “inactive” throughout. In addition, in test [5], the Potency entry is “inactive”.
For `O[C@@H](c1cc(C(F)(F)F)nc2c(C(F)(F)F)cccc12)[C@H]1CCCCN1`, the Potency in [11] was 21.1 µM (active); in [18] it was 19 µM (active); in test [4], 23.7 µM (active); in test [5], 29.8 µM (active). Moreover, the Potency entry in test [1] and in test [14] was “inactive” in each case.
Turning to `Cc1cccc(Br)c1`, the Potency result in test [11], in test [18], in test [1], in [13], in test [6] and in [4] was “inactive” in each case. Further, the Potency result in test [5] is “inactive”. Also, in test [3], the Potency is 55.3 µM (active).
As for `Oc1ccc(-c2ccc(O)cc2)cc1`, the Potency result in test [11], in test [18], in test [1], in test [13], in [2] and in test [14] was “inactive” throughout. Also, the Potency result in [15], in [3], in test [4] and in [17] was “inactive” throughout.
As to `CC(O)C#CC(C)O` (centres undefined), in [1], the Potency entry was “inactive”. Further, the Potency is 27 µM (active) in test [13], 19.1 µM (active) in test [2], 43.2 µM (active) in [3] and 30.3 µM (active) in test [4].
